Assay outcomes from PubChem.
CHT inh: inhibits the human high affinity choline transporter; CHT-expressing cells, membrane potential dye, choline response; active compounds read low; 310,000 compounds, 0.86% hits; B-score at 10 µM;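 active = B-score over 3 SD under the library average, and starting fluorescence ratio not unusually high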;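 also: choline stimulus applied at its EC90 after an EC20 pre-addition; B-score computed on integrated fluorescence ratio after choline addition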
Target sequence (Q9GZV3 whole entry, looked up): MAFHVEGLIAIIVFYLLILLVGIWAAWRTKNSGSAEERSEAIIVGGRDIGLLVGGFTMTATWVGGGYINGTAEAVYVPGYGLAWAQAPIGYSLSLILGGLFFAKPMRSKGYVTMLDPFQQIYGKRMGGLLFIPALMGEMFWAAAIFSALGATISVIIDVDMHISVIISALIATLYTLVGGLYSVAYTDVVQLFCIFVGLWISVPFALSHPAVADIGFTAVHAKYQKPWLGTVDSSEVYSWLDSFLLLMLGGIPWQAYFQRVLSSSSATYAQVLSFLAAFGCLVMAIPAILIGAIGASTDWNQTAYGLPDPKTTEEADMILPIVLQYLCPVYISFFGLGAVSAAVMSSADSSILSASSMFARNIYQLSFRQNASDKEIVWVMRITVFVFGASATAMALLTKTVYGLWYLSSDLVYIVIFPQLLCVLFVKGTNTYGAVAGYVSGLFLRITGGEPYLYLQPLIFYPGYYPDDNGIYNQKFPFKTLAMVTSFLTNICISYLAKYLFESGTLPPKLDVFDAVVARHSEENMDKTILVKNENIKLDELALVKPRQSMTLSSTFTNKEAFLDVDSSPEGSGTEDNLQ
ALR H2O2 inh: blocks human ALR sulfhydryl oxidase activity | P55789 | purified ALR, DTT oxidation, H2O2 HRP-luminol luminescence | inhibition, % (concentration not given with the values) | 290,000 compounds, 3.8% hits | AID 485317;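 active = mean replicate inhibition above about 79%, with every replicate also reaching it, limit read from the data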
CHT allo act: allosteric activators of human choline transporter CHT. Q9GZV3. CHT-expressing cells, membrane potential dye, choline EC20; active compounds read high; LV-AA mutant CHT in HEK293 cells. B-score at 10 µM. 310,000 compounds, 0.49% hits;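 active = initial fluorescence not abnormally high and integrated response B-score, plate-corrected, over 3 SD above library mean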
AI-2 QS modul: modulators of Vibrio harveyi AI-2 quorum sensing system; Vibrio harveyi JMH597 AI-2 luminescence/OD600 ratio, 9 h; active compounds read low; strain lacks LuxN and CqsS sensors; 0 = neutral-control median; activity change, % at 7.5 µM; 300,000 compounds, 0.4% hits; in the data active = activity change below about -75%, passing the limit was not always enough;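 also: luminescence divided by OD600 gain over 9 h not by final OD600 alone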
PREPL inhibitor: inhibits the human prolyl oligopeptidase-like enzyme; recombinant PREPL, fluorescence polarization activity-based probe; inhibition, % at 5.96 µM; 320,000 compounds, 0.68% hits; in the data active = inhibition above about 43%
CHT act confirm: human CHT activation, confirmatory screen; shares compounds with CHT allo act; activation, % at 10 µM; CHT-expressing cells, membrane potential dye fluorescence (FDSS); % of choline EC20–EC90 response window; HEK293 expressing CHT LV-AA mutant; choline added at its EC20; 2,500 compounds, 91% hits; AID 504833;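 active = primary screen active, with duplicate mean activation above negative control mean plus 3 SD, cut at about 11% in these data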
HEK293 MP dye: counter-screen for CHT activators: effect in parental HEK293 cells; shares compounds with CHT allo act; membrane potential dye fluorescence (FDSS); measured after EC20 choline addition; ratio readout change at 10 µM, hits read low; 2,500 compounds, 62% hits; AID 623908;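 active = duplicate-averaged ratio beyond 3 SD from buffer wells, up or down, though filed actives are nearly all decreases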
Hits are given with their value; . = inactive; / = no result shown. Compounds with a hit are over-represented: about 5% of the library has one in this group of screens.

SMILES | CHT inh | ALR H2O2 inh | CHT allo act | AI-2 QS modul | PREPL inhibitor | CHT act confirm | HEK293 MP dye
COc1ccc(S(N)(=O)=O)cc1C(=O)NNC(=O)CN(C)S(=O)(=O)c1ccc(Cl)cc1 | / | . | / | / | . | / | /
CCOC(=O)/C(C#N)=C/c1c[nH]c2ccccc12 | . | / | . | . | . | / | /
CN(C)c1cccc2c(/C=N/O)ccc(N(C)C)c12 | . | 89 | . | . | . | 50 | -41
Cc1ccc(C)c(CN2C(=O)CSc3ccc(C(=O)NCC(C)CN4CCC(C)CC4)cc32)c1 (stereo unspecified) | . | . | 6.8 | . | . | 40 | -34
C/C(=N\Nc1nc(-c2ccccc2)cs1)c1cccs1 | . | . | . | . | . | / | /
Cc1ccc(NC(=O)C(C)c2ccc(-c3ccccc3)c(F)c2)c(C)c1 (stereo unspecified) | . | . | . | . | . | / | /
COC(=O)Cn1c(O)c(N=NC(=O)CNC(=O)COc2cccc(C)c2)c2ccccc21 | . | . | . | . | . | / | /
COc1ccc(OC)c2c(C)cc(NCCN3CCOCC3)nc12 | . | . | 9.2 | . | . | 65 | -60
Cc1cc(NCCN2CCOCC2)c2ccc3ccccc3c2n1 | . | . | 6.8 | . | . | 39 | -41
Cn1c(=O)c2c(nc(N3CCOCC3)n2CCCNC2=NCCCCC2)n(C)c1=O | . | . | 8.4 | . | . | 60 | -63
O=C(COc1ccccc1)Nc1ccc(Cl)cc1Cl | . | . | . | . | . | / | /
CCCCCn1c(CN2CCN(C)CC2)nc2c1c(=O)n(C)c(=O)n2C | . | . | . | . | . | 46 | -36
Cc1ccc(S(=O)(=O)c2nc(S(C)(=O)=O)sc2N2CCCCC2C)cc1 (stereo unspecified) | . | . | . | . | . | / | /
Oc1c(C=Nc2ccccc2)sc2ccccc12 | . | . | . | . | . | / | /
COC(=O)CC1(C(=O)OC)Oc2ccccc2C(=O)N1c1ccc(F)cc1F (stereo unspecified) | . | . | . | . | . | / | /
Cc1ccc(OCCn2cnc3ccccc3c2=O)c([N+](=O)[O-])c1 | . | . | . | . | . | / | /
Nc1nc(-c2cccs2)cs1 | . | . | . | . | . | / | /
COc1cc(OC)c(OC)cc1/C=N/NC(=O)c1ccc(=O)n(C)c1 | . | . | . | . | . | 43 | -29
CCOC(=O)n1cc(C(=O)c2ccccc2O)cn1 | . | . | . | . | . | 30 | -38
Cn1c(=O)c2c(SCCN3CCOCC3)nc(C3CCCC3)nc2n(C)c1=O | . | . | 7.4 | . | . | 42 | -30
COc1ccc(C(=O)NCCc2c[nH]c3ccccc23)cc1 | . | . | . | . | . | / | /
CCN1/C(=C/c2cc[n+](C)cc2)C=Cc2cc(C)ccc21 | . | / | . | / | . | 21 | -61
C/C(=N\NC(=O)COc1ccc(C(C)(C)C)cc1)c1ccc(N2CCOCC2)cc1 | . | . | . | . | . | / | /
O=c1cc(-c2ccncc2)oc2ccccc12 | . | . | . | . | . | 46 | -49
COc1ccccc1C(=O)COC(=O)CN1C(=O)C2CC=CCC2C1=O (stereo unspecified) | . | . | . | / | . | / | /
SMILES | CHT inh | ALR H2O2 inh | CHT allo act | AI-2 QS modul | PREPL inhibitor | CHT act confirm | HEK293 MP dye
O=Cc1ccccc1OCc1nnsc1Cl | . | . | . | . | . | / | /
COc1ccc(/C=N/NC(=O)c2ccc(-c3ccccc3)cc2)cc1O | . | . | . | . | . | / | /
CCOc1ccc(NC2=C(OC)C(=O)c3ccccc3C2=O)cc1 | . | . | . | . | . | 14 | -67
CCn1cc(C(=O)O)c(=O)c2cc(F)c(N3CCNCC3)cc21 | . | / | 14 | . | . | 39 | -42
O=C(O)c1cc(N/N=C/c2c(O)ccc3ccccc23)ccc1Cl | . | / | . | . | . | / | /
C[C@H]1CCC(=O)N([C@H](COc2ccccc2)Cc2ccccc2)CC1 | . | . | 6.3 | . | . | 40 | .
